From PubChem
Shown are actives, neighbours in structure and some others; about 19% of the full set was active somewhere.
DT40 TDP1 no CPT: qHTS for Inhibitors of human tyrosyl-DNA phosphodiesterase 1 (TDP1): qHTS in cells in absence of CPT | Potency, µM (titrated, usually from 46.2 µM), inactives show top-dose activity change, negative = growth inhibition, actives largely listed as inhibitors | DT40 Tdp1-/- hTDP1 cells, no CPT, ATP luminescence, 48 h | AID 686978, 2013 | actives 15% (n = 420,000); also: potency is read from the fitted curve at half-maximal effect; % is scaled to controls: 0 for no effect and ±100 for the full control effect; nearly all actives have a fitted effect of over 55% in size
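No-CPT arm: Tdp1-/-;hTDP1 DT40 cells (400/well) plus compounds, incubated ≥48 hr at 37 °C. Readout CellTiter-Glo luminescence.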
HepG2 tox: qHTS for Inhibitors of TGF-b: Cytotox Counterscreen; HepG2 CAGA-GFP viability, ATP luminescence, 18 h; Potency, µM (doses to about 46.1 µM), without a hit: top-dose activity change, negative = cytotoxicity, actives largely listed as cytotoxic; actives 0.76% (n = 410,000); also: potency is read from the fitted curve at half-maximal effect
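HepG2 CAGA-GFP cells (1000/well, DMEM with 1% FBS) received compound, then TGF-beta at 500 pg/mL final, and were incubated 18 hours at 37 degrees C. Viability was read by CellTiter-Glo luminescence. Media-only wells were set as complete cell-killing and DMSO as no toxicity.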
IL-1B inflam inh: qHTS for Inhibitors of Inflammasome Signaling: IL-1-beta AlphaLISA Primary Screen | activity change, % at 57.5 µM | actives 4.7% (n = 360,000) | THP-1 LPS/ATP IL-1B secretion, AlphaLISA, 16 h; stronger effect = lower value | AID 743279, 2014; in the data active = activity change below about -50%; inconclusive = mostly about -30% to -49%; also: % is scaled to controls: 0 for no effect and ±100 for the full control effect
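Secreted IL-1B measured by AlphaLISA bead assay after 16 h compound exposure of THP-1 cells; compounds (final up to 57.5 uM) added 1 h before LPS (250 ng/mL) and ATP (1.25 mM) stimulation; lower signal means less secretion.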
DT40 TDP1 CPT: qHTS for Inhibitors of human tyrosyl-DNA phosphodiesterase 1 (TDP1): qHTS in cells in presence of CPT. chicken DT40 Tdp1-/-;hTDP1 cells + 20 nM CPT, ATP luminescence, 48 h. actives 12% (n = 420,000). Potency, µM (highest dose often 46.2 µM), without a hit: at the top dose activity change, negative = growth inhibition, hits mostly inhibitors; also: potency is read from the fitted curve at half-maximal effect; % is scaled to controls: 0 for no effect and ±100 for the full control effect; nearly all actives have a fitted effect of over 55% in size
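Chicken DT40 Tdp1-/- cells stably complemented with human TDP1 were seeded at 400 cells/well in medium containing 20 nM camptothecin, exposed to pin-transferred compounds, and grown at 37 °C for at least 48 hr. Viability was read as ATP luminescence.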
TDP1 block: qHTS Assay for Inhibitors of Tyrosyl-DNA Phosphodiesterase (TDP1) | AID 485290, 2010 | recombinant TDP1, AlphaScreen DNA substrate cleavage | actives 0.28% (n = 350,000) | Tyrosyl-DNA phosphodiesterase 1 (Homo sapiens), Q9NUW8 | Potency, µM (doses to about 130 µM), without a hit: at the top dose activity change, negative = inhibition, hits mostly inhibitors; also: potency is read from the fitted curve at half-maximal effect; % is scaled to controls: 0 for no effect and ±100 for the full control effect; nearly all actives have a fitted effect of over 40% in size
Target sequence (Q9NUW8 whole entry, looked up): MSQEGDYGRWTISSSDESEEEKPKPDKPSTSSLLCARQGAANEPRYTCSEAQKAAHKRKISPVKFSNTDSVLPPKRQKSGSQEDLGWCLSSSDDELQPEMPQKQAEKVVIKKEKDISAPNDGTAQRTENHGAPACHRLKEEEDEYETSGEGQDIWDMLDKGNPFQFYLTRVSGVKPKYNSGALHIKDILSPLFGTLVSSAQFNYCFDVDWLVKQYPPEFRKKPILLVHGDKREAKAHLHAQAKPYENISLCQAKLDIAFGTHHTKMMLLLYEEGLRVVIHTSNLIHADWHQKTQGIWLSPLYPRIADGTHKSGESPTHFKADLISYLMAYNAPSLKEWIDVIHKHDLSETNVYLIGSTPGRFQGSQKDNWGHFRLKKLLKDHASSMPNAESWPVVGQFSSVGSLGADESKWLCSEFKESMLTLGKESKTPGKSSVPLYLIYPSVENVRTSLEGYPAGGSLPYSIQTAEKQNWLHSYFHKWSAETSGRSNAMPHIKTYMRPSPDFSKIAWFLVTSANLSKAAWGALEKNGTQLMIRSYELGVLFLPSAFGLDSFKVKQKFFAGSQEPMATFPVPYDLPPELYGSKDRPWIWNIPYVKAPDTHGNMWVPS
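AlphaScreen read-out: signal falls as enzyme removes the 3' tyrosine-FITC from a 5'-biotinylated DNA oligo (15 nM, 5 min, RT). Enzyme was E. coli-made recombinant Tdp1 at 1 nM, exposed to compound for 15 min beforehand; beads 10 ug/ml, 10 min.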
TGFb SMAD3 inh: qHTS for Inhibitors of TGF-b. Potency, µM (top dose mostly 46.1 µM), without a hit: top-dose activity, negative = inhibition, most hits filed as inhibitors. actives 1.2% (n = 410,000). HepG2 CAGA-GFP TGF-b/SMAD3 reporter, GFP fluorescence, 18 h; TGF-beta stimulated, 500 pg/mL final; also: potency is read from the fitted curve at half-maximal effect; % is scaled to controls: 0 for no effect and ±100 for the full control effect; nearly all actives have a fitted effect of over 65% in size
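Inhibition was scored as loss of TGF-beta-induced (500 pg/mL final, 18 hours, 37 degrees C) GFP in HEPG2 cells carrying a CAGA-GFP reporter, in DMEM with 1% FBS. Well GFP was summed per cell; Activity was normalised to unstimulated and stimulated DMSO wells, then concentration-response fitting.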
* hit, by the source's call. Unless noted, calls follow the shape of the dose curve; as a rule, active = well fitted curve in the direction sought with a large enough effect; inconclusive = small, poorly fitted or top-dose-only effect, or another doubt; inactive = no such curve, though single readings can be large; an effect the other way counts as inactive or inconclusive.

For COc1ccc(Br)cc1CNC(=O)C(C)n1nc(C)n2c(cc3occc32)c1=O (centres undefined) the results were DT40 TDP1 no CPT inconclusive, HepG2 tox -15%, DT40 TDP1 CPT -4% and TDP1 block 2%.
For O=C(Cn1ncc2c([nH]c3ccccc32)c1=O)N1CCOCC1 the results were DT40 TDP1 no CPT 6%, HepG2 tox -8%, IL-1B inflam inh -2, DT40 TDP1 CPT 12%, TDP1 block 4% and TGFb SMAD3 inh 26%.
Screening CN(CC(=O)Nc1ccccc1Cl)S(=O)(=O)c1ccc(C(=O)N2CCOCC2)s1 returned DT40 TDP1 no CPT inconclusive, HepG2 tox -27%, DT40 TDP1 CPT 15µM*, TDP1 block -1% and TGFb SMAD3 inh -15%.
Cc1ccc(C(=O)Nc2ccc3c(c2)OCO3)cc1S(=O)(=O)N1CCOCC1 was read as DT40 TDP1 no CPT -21%, HepG2 tox -15%, IL-1B inflam inh -3, DT40 TDP1 CPT 6%, TDP1 block 3% and TGFb SMAD3 inh 0%.
`CCOC(=O)c1cnc2c(CC)cccc2c1NCCN1CCOCC1` gave DT40 TDP1 no CPT 23µM*, HepG2 tox -88%, IL-1B inflam inh inconclusive, DT40 TDP1 CPT inconclusive and TGFb SMAD3 inh -21%.
For Cc1nc2ccccn2c1C(=O)/C=C/c1ccc(F)cc1 the results were DT40 TDP1 no CPT 21µM*, HepG2 tox -13%, IL-1B inflam inh -108*, DT40 TDP1 CPT inconclusive, TDP1 block -6% and TGFb SMAD3 inh inconclusive.
Screening CC/C(=C/c1ccccc1)c1cccc2[nH]c3c(OC)cccc3c12 returned DT40 TDP1 no CPT inconclusive, HepG2 tox -46%, IL-1B inflam inh 4, DT40 TDP1 CPT 21µM* and TGFb SMAD3 inh inconclusive.
Cc1cccc(C)c1OCC(=O)N1CCc2ccccc2C1 was read as DT40 TDP1 no CPT inconclusive, HepG2 tox -9%, IL-1B inflam inh -82*, DT40 TDP1 CPT inconclusive and TGFb SMAD3 inh -18%.
Screening CCCN1C(=O)c2ccccc2NC1c1ccc(OC)c(COc2cccc(C)c2C)c1 (centres undefined) returned DT40 TDP1 no CPT 16µM*, HepG2 tox -13%, DT40 TDP1 CPT inconclusive, TDP1 block 0% and TGFb SMAD3 inh 1%.
`O=C(CCNC(=O)c1ccc([N+](=O)[O-])cc1)Nc1ccc(S(=O)(=O)N2CCOCC2)cc1` gave DT40 TDP1 no CPT -18%, HepG2 tox 5%, IL-1B inflam inh 3, DT40 TDP1 CPT -11%, TDP1 block -12% and TGFb SMAD3 inh 12%.
CC(C)(C)OC(=O)N1CCc2nc(N3CCN(c4ncccn4)CC3)ncc2C1 was read as DT40 TDP1 no CPT -26%, HepG2 tox 7%, DT40 TDP1 CPT -11%, TDP1 block 8% and TGFb SMAD3 inh 0%.
For COc1ccc(CCCc2n[nH]c(=S)n2C)cc1C the results were DT40 TDP1 no CPT -12%, HepG2 tox -10%, IL-1B inflam inh -3, DT40 TDP1 CPT -29%, TDP1 block 8% and TGFb SMAD3 inh -2%.
